Active and inactive are the calls of the source.

The subject of experiment [1] is Human papillomavirus type 1a protein E7 (residues 44-93). Kind of experiment: small molecules binding HPV E7 44-93 – biochemical, small-molecule microarray, residues 44-93, 635 nm fluorescence, primary screen (AID 1108).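 Note: E7 fragment applied at 1 µg/mL in TBST for 1 h at 4 C; score combines spot fluorescence with its signal to noise ratio.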 The note with it: fluorescence 635 nm, higher = more signal.
Experiment [2] can be described thus: hepatitis C replication reporter changes, two-sided – Huh7 cells, luciferase reporter, HCV replication inhibitor project, primary screen (AID 1109).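 Note: huh7 hepatoma cells harbouring a luciferase neomycin HCV replicon reporter; luciferase luminescence as measure of HCV replicon replication; test concentration not given here.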 The conditions noted are these: Huh7 HCV replicon luciferase reporter, 48 h; higher = more signal. (In general: A reporter such as luciferase makes a cellular process visible.)
Experiment [3] concerns the target Left-right determination factor 2 (Homo sapiens) (UniProt O00292). Kind of experiment: small molecules binding LEFTY2 protein – biochemical, small-molecule microarray, 635 nm fluorescence scan, primary screen (AID 1110). The note with it: higher = more signal.
Experiment [4] deals with Calmodulin-1 (Homo sapiens) (UniProt P0DP23). Kind of experiment: small molecules binding calmodulin-1 with EGTA – biochemical, small-molecule microarray, Cy5-labelled CALM1, profiling panel (AID 1111).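 Note: labelled calmodulin applied in Tris saline Tween buffer holding calcium plus EGTA and DTT.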 The conditions noted are these: Cy5-CALM1 binding fluorescence, higher = more signal.
Experiment [5] shares this target. Kind of experiment: small molecules binding Ca-loaded calmodulin-1 – biochemical, small-molecule microarray, Cy5-labelled CALM1, plus calcium, artefact control for SMM control-protein annotation, profiling panel (AID 1112).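 Note: score merges spot fluorescence with signal to noise from triplicate slides.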 The note with it: Cy5-CALM1 binding fluorescence, higher = more signal.
A short description of experiment [6]: probe aWnt5a binding to arrayed compounds – biochemical, biotinylated probe, 635/667 nm fluorescence, primary screen (AID 1113).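 Note: score merges 667 nm fluorescence intensity with signal-to-noise per printed feature.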 The conditions noted are these: small-molecule microarray, higher = more signal.
Experiment [7] is described as follows: probe aShh binding to arrayed compounds – biochemical, biotinylated probe, 635/667 nm fluorescence, primary screen (AID 1114).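 Note: probe is biotin-labelled aShh protein from a stem cell growth factor screen; measures binding of labelled protein to compounds printed on the slide; score merges feature fluorescence at 667 nm with signal-to-noise.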 The conditions noted are these: small-molecule microarray, higher = more signal.
The nature of experiment [8]: probe aNog binding to arrayed compounds – biochemical, biotinylated probe, 635/667 nm fluorescence, primary screen (AID 1115).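 Note: probe is biotinylated aNog protein used at 0.15 µg/mL for 1 h at 4 C; z-score combines 667 nm fluorescence of each spot with its signal to noise.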 The note with it: small-molecule microarray, higher = more signal.
The target in experiment [9] is Torsin-1A-interacting protein 1 (Homo sapiens) (UniProt Q5JTV8). Kind of experiment: compound microarray binding of lysate hLAP1 – cell lysate, small-molecule microarray, COS7 lysate, 635/667 nm fluorescence, primary screen (AID 1116). The note with it: 635 nm fluorescence, higher = more signal.
Experiment [10] has as its target Alpha-bungarotoxin (Bungarus multicinctus) (UniProt P60615). Kind of experiment: compounds binding labelled alpha-BTX control protein – biochemical, small-molecule microarray, Alexa647 label, 635/667 nm fluorescence, artefact control for SMM control protein annotation, profiling panel (AID 1117). The conditions noted are these: alpha-BTX-A647 binding fluorescence, higher = more signal.

Another experiment has as its target Albumin (Bos taurus) (UniProt P02769). Kind of experiment: compounds binding labelled BSA control protein – biochemical, small-molecule microarray, Alexa647 label, 635/667 nm fluorescence, artefact control for SMM control protein annotation, profiling panel (AID 1118).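 Note: score merges 667 nm emission intensity and signal-to-noise per printed compound spot.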 The conditions noted are these: BSA-A647 binding, fluorescence 635 nm, higher = more signal.
Experiment [11] in a line: probe aXIP binding to arrayed compounds – biochemical, NeuroSMM set, 635/667 nm fluorescence, primary screen (AID 1119).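 Note: probe is the protein aXip251-270 applied at 1 µg/mL to compound-printed slides; binding of probe to printed compounds measured as 667 nm fluorescence plus signal to noise.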 The conditions noted are these: small-molecule microarray, higher = more signal, called active from +8 up or from −8 down.
The nature of experiment [12]: probe aNOTCH3 binding on compound microarray – biochemical, small-molecule microarray, 635/667 nm fluorescence, primary screen (AID 1120).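 Note: probe is a biotin-tagged antibody raised against NOTCH3 rather than NOTCH3 protein; score merges spot fluorescence near 667 nm with spot signal to noise.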 The note with it: higher = more signal.
Experiment [13] in a line: probe aNOTCH2 binding on compound microarray – biochemical, small-molecule microarray, 635/667 nm fluorescence, primary screen (AID 1121).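 Note: score merges feature fluorescence read at 667 nm with its signal to noise.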 The note with it: higher = more signal.
The target of experiment [14] is Carbonic anhydrase 2 (Homo sapiens) (UniProt P00918). Kind of experiment: compounds binding carbonic anhydrase 2 – biochemical, small-molecule microarray, Alexa647-labelled CAII, profiling panel (AID 1122). The note with it: CAII-A647 binding fluorescence, higher = more signal.
A short description of experiment [15]: COS7 lysate on small-molecule microarray, probe aHis, 635 nm (AID 1123).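 Note: z-score combines 667nm fluorescence intensity with signal-to-noise per printed compound spot.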 The conditions noted are these: COS7 cell lysate, fluorescence, higher = more signal.
The nature of experiment [16]: probe aLAP1 signal on lysate-treated microarray – cell lysate, small-molecule microarray, COS7 lysate, primary screen (AID 1124).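 Note: lysate comes from COS7 cells expressing LAP1 and is applied at 0.3 µg/mL; score merges spot fluorescence near 667 nm with signal-to-noise over triplicate slides.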 The note with it: probe aLAP1, fluorescence, higher = more signal.
For the next experiment, the system named is Sam68 (KHDRBS1). Kind of experiment: compounds binding KHDRBS1 protein – biochemical, small-molecule microarray, 635 nm fluorescence, primary screen (AID 1125).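 Note: score merges 667 nm channel intensity with signal to noise over triplicate slides.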 The conditions noted are these: higher = more signal.
For experiment [17], the system named is Chordin-like protein 2 (CHRDL2). Kind of experiment: compounds binding chordin-like 2 – biochemical, small-molecule microarray, 635 nm fluorescence, primary screen (AID 1126).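 Note: printed compound slides probed with Chrdl2 protein at 4 µg/mL for 1 h at 4 C; score merges 667 nm emission intensity with signal to noise over three replicate slides.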 The note with it: fluorescence 635 nm, higher = more signal.
For experiment [18], the target named is Concanavalin-A (Canavalia ensiformis) (UniProt P02866). Kind of experiment: compounds binding concanavalin A lectin – biochemical, small-molecule microarray, Alexa647 label, 635 nm, artefact control for SMM control protein annotation, primary screen (AID 1127).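 Note: z combines 667 nm emission intensity with signal-to-noise across three replicate slides.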 The note with it: ConA-A647 binding fluorescence, higher = more signal.
Concanavalin-A (Canavalia ensiformis), sequence (P02866 whole entry, looked up): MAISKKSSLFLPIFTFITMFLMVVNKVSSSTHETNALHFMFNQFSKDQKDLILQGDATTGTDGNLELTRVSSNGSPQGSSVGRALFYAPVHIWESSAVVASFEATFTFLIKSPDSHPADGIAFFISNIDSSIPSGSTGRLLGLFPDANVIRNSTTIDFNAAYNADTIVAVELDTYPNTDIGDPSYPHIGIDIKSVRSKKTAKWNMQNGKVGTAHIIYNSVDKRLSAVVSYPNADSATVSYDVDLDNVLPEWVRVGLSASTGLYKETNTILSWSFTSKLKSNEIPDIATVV

Torsin-1A-interacting protein 1 (Homo sapiens), sequence (Q5JTV8 whole entry, looked up): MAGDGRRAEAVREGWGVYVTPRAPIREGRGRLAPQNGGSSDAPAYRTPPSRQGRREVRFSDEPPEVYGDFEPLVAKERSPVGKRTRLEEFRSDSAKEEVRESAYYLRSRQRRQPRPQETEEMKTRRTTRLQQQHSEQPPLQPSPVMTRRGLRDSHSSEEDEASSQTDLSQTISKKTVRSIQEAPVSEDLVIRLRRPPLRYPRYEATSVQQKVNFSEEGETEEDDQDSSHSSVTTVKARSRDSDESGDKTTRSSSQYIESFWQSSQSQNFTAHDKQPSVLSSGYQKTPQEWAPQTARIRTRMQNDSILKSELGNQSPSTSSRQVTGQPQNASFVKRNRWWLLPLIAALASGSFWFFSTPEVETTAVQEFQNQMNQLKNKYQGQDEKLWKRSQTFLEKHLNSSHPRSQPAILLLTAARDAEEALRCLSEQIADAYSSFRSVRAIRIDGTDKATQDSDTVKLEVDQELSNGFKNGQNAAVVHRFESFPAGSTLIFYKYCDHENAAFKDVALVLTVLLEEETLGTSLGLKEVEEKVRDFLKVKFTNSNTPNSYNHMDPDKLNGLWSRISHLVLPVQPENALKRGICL
Albumin (Bos taurus), sequence (P02769 whole entry, looked up): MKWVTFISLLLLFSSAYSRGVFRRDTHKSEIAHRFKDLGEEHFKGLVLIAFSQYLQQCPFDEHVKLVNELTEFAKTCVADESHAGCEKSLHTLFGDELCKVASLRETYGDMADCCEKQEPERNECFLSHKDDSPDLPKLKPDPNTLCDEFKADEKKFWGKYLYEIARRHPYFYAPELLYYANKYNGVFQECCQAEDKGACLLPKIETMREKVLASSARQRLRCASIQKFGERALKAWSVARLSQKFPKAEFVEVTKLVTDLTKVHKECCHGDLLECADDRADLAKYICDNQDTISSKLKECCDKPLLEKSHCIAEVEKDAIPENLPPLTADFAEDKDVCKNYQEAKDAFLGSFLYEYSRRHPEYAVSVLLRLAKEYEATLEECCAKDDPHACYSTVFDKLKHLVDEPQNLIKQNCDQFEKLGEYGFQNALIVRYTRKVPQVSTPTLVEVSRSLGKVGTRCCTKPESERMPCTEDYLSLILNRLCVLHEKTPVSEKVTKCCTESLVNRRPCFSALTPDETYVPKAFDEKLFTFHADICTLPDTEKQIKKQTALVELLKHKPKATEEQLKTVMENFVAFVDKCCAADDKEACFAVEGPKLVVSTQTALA
Alpha-bungarotoxin (Bungarus multicinctus), sequence (P60615 whole entry, looked up): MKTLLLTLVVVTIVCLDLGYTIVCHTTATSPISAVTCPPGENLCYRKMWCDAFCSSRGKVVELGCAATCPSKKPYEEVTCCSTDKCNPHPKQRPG
Left-right determination factor 2 (Homo sapiens), sequence (O00292 whole entry, looked up): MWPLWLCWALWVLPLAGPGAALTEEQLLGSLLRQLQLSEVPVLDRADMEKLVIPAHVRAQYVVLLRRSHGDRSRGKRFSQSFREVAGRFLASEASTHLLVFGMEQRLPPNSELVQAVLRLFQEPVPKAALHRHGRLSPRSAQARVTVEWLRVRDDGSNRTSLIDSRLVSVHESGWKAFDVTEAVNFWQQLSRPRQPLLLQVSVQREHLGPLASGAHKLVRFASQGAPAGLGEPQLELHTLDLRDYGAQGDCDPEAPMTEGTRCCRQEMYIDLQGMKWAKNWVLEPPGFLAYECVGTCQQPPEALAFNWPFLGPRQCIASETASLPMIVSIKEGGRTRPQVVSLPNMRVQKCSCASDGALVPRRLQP

On to `COC(=O)[C@@]1(Cc2ccccc2)[C@H]2c3cc(C(=O)N(C)C)n(Cc4ccc(OC)c(OC)c4)c3C[C@H]2CN1C(=O)c1ccccc1`, for which the composite z-score in [1] was 1.46; in [3] it was -0.394; in experiment [4], 1.71; in experiment [5], 0.873; in [6] it was 0.229; in experiment [7], 0.187. The composite z-score in experiment [8] came to 2.35; in [9] it was 1.1; in experiment [10], 1.07; with Albumin (Bos taurus), 0.864; in experiment [12], 0.775; in experiment [13], 0.318. Moreover, the composite z-score in experiment [14] was 0.467; in experiment [15] it was 3.07; in [16] it was 0.463; with Sam68 (KHDRBS1) it was 1.29; in [17], -0.78; in experiment [18] it was 0.829. This molecule had a z-score in [2] of -2.35. The composite Z-score in experiment [11] is 0.0388 (inactive).
For `CC(c1ccccc1)C(O)C1C=CC2C(=O)N(C)C(=O)C2N1NC(=O)OC(C)(C)C` (stereo not given), the composite z-score in experiment [1] is 0.664; in [3], -0.0606; in experiment [4], 2.55; in experiment [5], 0.265; in experiment [6], 0.0377; in experiment [7], -0.273. Besides, the composite z-score in experiment [8] was 1.54; in experiment [9] it was 2.11; in experiment [10], 1.29; with Albumin (Bos taurus) it was 0.974; in [12], 0.148; in experiment [13] it was -0.0159. Moreover, the composite z-score was 0.695 in experiment [14]; 2.53 in experiment [15]; 0.857 in [16]; 1.3 with Sam68 (KHDRBS1); -0.338 in experiment [17]; 1.12 in experiment [18]. In experiment [2], the z-score was 0.658. The composite Z-score in experiment [11] is 0.741 (inactive).
For the molecule `CCCCCCCCCCC(O)C1C=CC2C(=O)NC(=O)C2N1Nc1ccc(Cl)cc1Cl` (stereo not given), the composite z-score in experiment [1] is 0.732; in experiment [3], -1.67; in [4], 1.21; in [5] it was 1.21; in experiment [6], -0.122; in experiment [7], -0.138. Besides, the composite z-score in experiment [8] is 1.07; in experiment [9] it was 0.345; in [10] it was -0.133; with Albumin (Bos taurus), 0.145; in [12] it was -0.0288; in [13] it was -0.077. Besides, the composite z-score in experiment [14] is 0.442; in experiment [15], 1.66; in [16], 0.192; in the experiment on Sam68 (KHDRBS1), -0.0789; in experiment [17] it was 0.0425; in [18], 0.248. This molecule gave a z-score in experiment [2] of -1.26. Also, the composite Z-score in experiment [11] is -0.383 (inactive).
On to `O=C1NC(=O)C2C1C=CC(C(O)c1ccc(-c3ccccc3)s1)N2Nc1ccc(Cl)cc1Cl` (stereo not given), for which the composite z-score in [1] was 1.29; in experiment [3], -0.114; in experiment [4], 1.65; in [5], 1.03; in experiment [6], 0.1; in experiment [7] it was 0.213. Besides, the composite z-score in experiment [8] is -0.358; in [9] it was 0.712; in [10] it was 1.06; with Albumin (Bos taurus) it was 0.924; in [12] it was 0.0979; in [13], -0.0611. Also, the composite z-score in experiment [14] is 0.759; in experiment [15] it was 2.82; in [16], 1.2; in the experiment on Sam68 (KHDRBS1), 1.33; in experiment [17], -0.717; in [18], 1.06. In experiment [2], the z-score amounted to 1.7. Besides, the composite Z-score in experiment [11] was 1.1 (inactive).
For the molecule `COCCOC(=O)N1C(=O)[C@@]2(c3ccccc31)[C@H](c1ccc(OCCO)cc1)N1[C@H](c3ccccc3)[C@H](c3ccccc3)OC(=O)[C@H]1[C@@H]2C(=O)N1CCc2cc(OC)c(OC)cc2C1`, the composite z-score in experiment [1] is 1.16; in experiment [3] it was 1.03; in experiment [4], 1.2; in [5], 0.0721; in experiment [6], -0.001; in experiment [7], 0.0141. The composite z-score in experiment [8] was 0.603; in [9], 0.977; in [10], 2.23; with Albumin (Bos taurus), 0.642; in [12] it was 0.273; in [13], -0.0021. Moreover, the composite z-score in experiment [14] worked out at 0.641; in experiment [15] it was 2.4; in experiment [16] it was 1.43; with Sam68 (KHDRBS1) it was 1.28; in [17], 0.584; in experiment [18], 1.16. The same molecule gave a z-score in [2] of -2.15. Also, the composite Z-score in experiment [11] was 0.158 (inactive).
For `CC[C@@H]1C=C(C(=O)O)[C@H](c2cccc3ccccc23)N1S(=O)(=O)c1ccc(C)cc1`, the composite z-score in experiment [1] is 0.828; in experiment [3], 0.132; in experiment [4], 1.45; in experiment [5], 0.725; in [6], 0.0742; in [7], -0.17. Also, the composite z-score is 0.526 in experiment [8]; 0.909 in experiment [9]; -0.158 in [10]; 0.8 with Albumin (Bos taurus); 0.0225 in experiment [12]; 0.0477 in experiment [13]. The composite z-score came out at 0.664 in experiment [14]; 1.58 in [15]; 0.687 in experiment [16]; 1.05 in the experiment on Sam68 (KHDRBS1); 0.0837 in [17]; 0.774 in experiment [18]. The same molecule gave a z-score in experiment [2] of 0.0731. Moreover, in experiment [11], the composite Z-score was -0.122 (inactive).
Turning to `CC(C)OC(=O)C=C1C[C@@H](c2cccc(Cl)c2)O[C@@H](c2cccc(Cl)c2)O1`, the composite z-score was 0.597 in experiment [1]; -0.869 in experiment [3]; 1.39 in experiment [4]; 1.05 in [5]; -0.0735 in experiment [6]; -0.0035 in experiment [7]. Also, the composite z-score in [8] was -0.43; in experiment [9], 1.58; in experiment [10], 0.381; with Albumin (Bos taurus) it was 0.466; in experiment [12], -0.137; in [13], 0.0234. Moreover, the composite z-score in experiment [14] was 0.299; in [15], 1.68; in experiment [16], 0.484; with Sam68 (KHDRBS1), -0.296; in experiment [17], -0.579; in experiment [18], 0.99. The molecule further yielded a z-score in [2] of -0.825. For the same molecule, the composite Z-score in experiment [11] is 0.806 (inactive).

(Values after PubChem BioAssay.)
